{"source": "PubChem BioAssay AID624405", "about": "(Broad Institute, 2012)", "note": "In all, about 1,900 compounds went through this assay and about 250 (13%) were called active. About 4% were inconclusive and are not listed.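 The calls were made as follows: active = fitted curve reaches 40% rescue activity at or below the top valid dose, in every test run; inconclusive = test runs disagree, some active and some inactive; inactive = every run misses the threshold or moves the wrong way.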 Not all results are given here. Results with a measured potency or affinity are listed apart.", "data": [{"assay": "rescue of simvastatin-induced ATP loss – cell-based, C2C12 myotubes, ATP luminescence, cherry pick, dose response (AID 624405);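 also: myotubes are challenged with simvastatin at 10 µM to lower ATP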", "conditions": "48 h, scaled: DMSO wells 0, geranylgeraniol wells 100; series mostly up to 19.5 µM", "values": [{"smiles": "C[C@@H]1CN([C@@H](C)CO)C(=O)c2cc(NC(=O)Nc3ccc(C(F)(F)F)cc3)ccc2O[C@@H]1CN(C)Cc1ccc(C(=O)Nc2ccccc2N)cc1", "outcome": "inactive"}, {"smiles": "C[C@H](CO)N1C[C@H](C)[C@H](CN(C)Cc2ccc(C(=O)Nc3ccccc3N)cc2)Oc2ccc(NC(=O)Nc3ccc(C(F)(F)F)cc3)cc2C1=O", "outcome": "inactive"}, {"smiles": "C[C@@H]1CN([C@H](C)CO)C(=O)c2cc(NC(=O)Nc3ccc(C(F)(F)F)cc3)ccc2O[C@H]1CN(C)Cc1ccc(C(=O)Nc2ccccc2N)cc1", "outcome": "inactive"}, {"smiles": "C[C@@H]1CN([C@H](C)CO)C(=O)c2cccc(NC(=O)c3nc4ccccc4s3)c2O[C@@H]1CN(C)C(=O)Nc1cccc2ccccc12", "outcome": "inactive"}, {"smiles": "C[C@@H]1CN([C@@H](C)CO)C(=O)c2cccc(NC(=O)Nc3ccccc3)c2O[C@H]1CN(C)Cc1ccc(C(=O)Nc2ccccc2N)cc1", "outcome": "inactive"}, {"smiles": "C[C@@H]1CN([C@@H](C)CO)C(=O)c2cccc(NC(=O)c3nc4ccccc4s3)c2O[C@H]1CN(C)Cc1ccc(C(=O)Nc2ccccc2N)cc1", "outcome": "inactive"}, {"smiles": "C[C@@H]1CN([C@H](C)CO)C(=O)c2cccc(NC(=O)C3CCOCC3)c2O[C@@H]1CN(C)Cc1ccc(C(=O)Nc2ccccc2N)cc1", "outcome": "inactive"}, {"smiles": "C[C@H]1CN([C@@H](C)CO)C(=O)c2cc(NC(=O)Nc3ccc(C(F)(F)F)cc3)ccc2O[C@H]1CN(C)Cc1ccc(C(=O)Nc2ccccc2N)cc1", "outcome": "inactive"}, {"smiles": "O=C(O)CCC(C(=O)O)n1c(O)c(C2=c3ccccc3=NC2=O)sc1=S", "note": "(centres undefined)", "outcome": "inactive"}, {"smiles": "COc1ccc(C(=O)N2C[C@H]3[C@@H](c4ccccc42)[C@H](CO)N3Cc2ccccc2)cc1", "outcome": "inactive"}, {"smiles": "C[C@H]1CN([C@@H](C)CO)C(=O)c2cccc(NC(=O)Nc3ccc(C(F)(F)F)cc3)c2O[C@@H]1CN(C)S(=O)(=O)c1ccc(Cl)cc1", "outcome": "inactive"}, {"smiles": "C[C@H]1CCCCO[C@H](CN(C)C(=O)Nc2cccc3ccccc23)[C@@H](C)CN([C@@H](C)CO)C(=O)c2cc(NC(=O)Nc3ccc4c(c3)OCO4)ccc2O1", "outcome": "inactive"}, {"smiles": "COc1ccc(S(=O)(=O)N2CCN(c3ccc4nnc(-c5ccccc5)n4n3)CC2)cc1", "outcome": "inactive"}, {"smiles": "COc1ccc(-c2nc(CC(=O)O)cs2)cc1", "outcome": "inactive"}, {"smiles": "COc1ccc(-c2noc(CCCOc3ccc(Cl)cc3Cl)n2)cc1", "outcome": "inactive"}, {"smiles": "COc1ccc2sc(-c3ccccc3OC)c(-c3ccc(O)cc3)c2c1", "outcome": "inactive"}, {"smiles": "C[C@@H]1CCCCO[C@@H](CN(C)S(=O)(=O)c2ccc(F)cc2)[C@@H](C)CN([C@H](C)CO)C(=O)c2cc(NC(=O)Nc3cccc4ccccc34)ccc2O1", "outcome": "inactive"}, {"smiles": "C[C@@H]1CCCCO[C@H](CN(C)S(=O)(=O)c2cccs2)[C@H](C)CN([C@H](C)CO)C(=O)c2cc(NC(=O)Nc3ccc(F)cc3)ccc2O1", "outcome": "inactive"}, {"smiles": "C[C@H]1CN([C@@H](C)CO)C(=O)c2cccc(NC(=O)Nc3ccc(F)cc3)c2O[C@@H]1CN(C)CC1CCCCC1", "outcome": "inactive"}, {"smiles": "C[C@H]1CN([C@@H](C)CO)C(=O)c2cccc(NC(=O)Nc3ccc4c(c3)OCO4)c2O[C@@H]1CN(C)CC1CCCCC1", "outcome": "inactive"}, {"smiles": "CC(=O)c1cc(C#N)c(Oc2ccc(Cl)cc2Cl)nc1C", "outcome": "inactive"}, {"smiles": "CC(=O)C1=C(O)C(=O)N(c2ccc(S(N)(=O)=O)cc2)C1c1ccccc1F", "note": "(centres undefined)", "outcome": "inactive"}, {"smiles": "C[C@@H]1CN([C@H](C)CO)C(=O)c2cc(C3=CCCCC3)cnc2O[C@@H]1CN(C)C(=O)Nc1ccc(F)cc1", "outcome": "inactive"}, {"smiles": "Cc1noc(C)c1NC(=O)Nc1ccc2c(c1)C(=O)N([C@@H](C)CO)C[C@@H](C)[C@@H](CN(C)C(=O)Nc1cccc3ccccc13)O2", "outcome": "inactive"}, {"smiles": "CC(O)CNc1nc2ccccc2n1-c1ncnc2sc3c(c12)CCC3", "note": "(centres undefined)", "outcome": "inactive"}, {"smiles": "Oc1[nH]c2ccccc2c1C=NCC1CCCO1", "note": "(centres undefined)", "outcome": "inactive"}, {"smiles": "CCOC(=O)C1=NN(C(=O)Cc2ccccc2)C(O)(c2ccc(Cl)cc2)C1", "note": "(centres undefined)", "outcome": "inactive"}, {"smiles": "C[C@@H]1CN([C@@H](C)CO)C(=O)Cc2cc(NC(=O)Nc3cccc4ccccc34)ccc2O[C@@H]1CN(C)Cc1ccc(C(=O)Nc2ccccc2N)cc1", "outcome": "inactive"}, {"smiles": "C[C@@H]1CN([C@H](C)CO)C(=O)Cc2cc(NC(=O)Nc3cccc4ccccc34)ccc2O[C@H]1CN(C)Cc1ccc(C(=O)Nc2ccccc2N)cc1", "outcome": "inactive"}, {"smiles": "C[C@@H]1CN([C@H](C)CO)C(=O)Cc2cc(NC(=O)Nc3cccc4ccccc34)ccc2O[C@@H]1CN(C)Cc1ccc(C(=O)Nc2ccccc2N)cc1", "outcome": "inactive"}, {"smiles": "C[C@H]1CN([C@@H](C)CO)C(=O)Cc2cc(NC(=O)Nc3cccc4ccccc34)ccc2O[C@@H]1CN(C)Cc1ccc(C(=O)Nc2ccccc2N)cc1", "outcome": "inactive"}, {"smiles": "CCN(CC)C(=O)c1scc2c1OCCO2", "outcome": "inactive"}, {"smiles": "CC1CC(c2ccccc2)n2nc(N3C(=O)c4ccccc4C3=O)nc2N1", "note": "(centres undefined)", "outcome": "inactive"}, {"smiles": "Cc1nnc(SCC(=O)NCc2ccccc2)n1-c1ccccc1", "outcome": "inactive"}, {"smiles": "c1ccc(CSc2nnc(-c3ccccn3)n2-c2ccccc2)cc1", "outcome": "inactive"}, {"smiles": "COc1ccc(CN(C)C[C@@H]2Oc3ccc(NC(=O)Cc4ccccc4)cc3CC(=O)N([C@H](C)CO)C[C@H]2C)cc1", "outcome": "inactive"}, {"smiles": "CC(=O)Nc1cccc(Nc2nc(-c3ccccc3F)nc3ccccc23)c1", "outcome": "inactive"}, {"smiles": "CCCC(=O)NC(=S)Nc1cccc(C(C)=O)c1", "outcome": "inactive"}, {"smiles": "CCN(C(=O)COC(=O)c1cnc(C)cn1)C1CCCCC1", "outcome": "inactive"}, {"smiles": "Cc1cc(C)c2c(c1)/C(=N/NS(=O)(=O)c1ccccc1)CCC2", "outcome": "inactive"}, {"smiles": "Cc1ccccc1N(CC(=O)NC1CCCC1)C(=O)CS(=O)CC(=O)Nc1ccc2c(c1)OCO2", "note": "(centres undefined)", "outcome": "inactive"}, {"smiles": "CC1CCN(S(=O)(=O)c2ccc3ccccc3c2)CC1", "outcome": "inactive"}, {"smiles": "CC(C)C(=O)Nc1cc(S(=O)(=O)N2CCOCC2)ccc1N1CCCCC1", "outcome": "inactive"}, {"smiles": "OCCNCc1cccc(-c2ccccc2)c1O", "outcome": "inactive"}, {"smiles": "O=C(c1ccco1)N1CCN(C(=O)c2cc3sccc3n2Cc2ccccc2)CC1", "outcome": "inactive"}, {"smiles": "O=C(NCc1ccco1)C1CCN(C(=O)c2cc3sccc3n2Cc2ccc(F)cc2)CC1", "outcome": "inactive"}, {"smiles": "CC(C)Oc1ccc(C(=O)NCc2ccco2)cc1", "outcome": "inactive"}, {"smiles": "O=C(CN(c1ccc(F)cc1)S(=O)(=O)c1ccccc1)NCc1ccco1", "outcome": "inactive"}, {"smiles": "CCN1CCN(c2ccc(NC(=O)Cc3ccccc3)cc2)CC1", "outcome": "inactive"}]}]}
